Results published in PubChem BioAssay (EPA / NIEHS).
Inconclusive results are not listed. Active and inactive are the calls of the source. How the source made its calls: active means hit-call score of the fitted dose curve at least 0.9, where 1 is the maximum; inconclusive means response in the unintended direction; inactive means score below 0.9.

What was measured:
[1] = NVS_IC_rCaBTZCHL: NovaScreen (NVS) Ion Channel Assay for Calcium Channel, Type L, Benzothiazepine Site (CaBTZCHL) (AID 2283337)
Method in brief: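 Scintillation counting of filter-bound radioligand gave the read-out, with reduced binding versus DMSO scored as activity. Membranes came from rat cortex and were read 1.5 h after compound addition. Chemicals were screened first in duplicate at 25 uM.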

[2] = molecular target: bovine Estrogen Receptor (ER), ESR1 (gene 407238) (UniProt P49884); test: NVS_NR_bER: NovaScreen (NVS) Nuclear Receptor Binding Assay for bovine Estrogen Receptor (ER) (AID 2283345);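 further: actives lower the bound radioligand count which means they displace the ER ligand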
Method in brief: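 Bovine uterine membranes; tritiated or iodinated radioligand; competitive displacement; 18 h; scintillation read; DMSO negative control; 25 uM duplicates, then concentration series for actives.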

[3] = molecular target: Estrogen receptor (Homo sapiens) (UniProt P03372); test: NVS_NR_hER: NovaScreen (NVS) Nuclear Receptor Binding Assay for human Estrogen Receptor (ER) (AID 2283348)
Method in brief: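 Radioligand competitive displacement binding to estrogen receptor from MCF7 extract, cell-free; 18 h after dosing, scintillation read-out. Primary screen in duplicate at 25 uM; actives followed up in concentration series; loss of signal vs DMSO.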

[4] = molecular target: Estrogen receptor (Homo sapiens) (UniProt P03372); test: OT_ER_ERaERa_1440: Odyssey Thera (OT) 24-hour HEK293T Protein-Complementation Assay for Estrogen Receptor-alpha/-alpha Homodimer (AID 2283349);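 further: hits raise fluorescence above DMSO for agonists and antagonists alike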
Method in brief: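 HEK293T cells stably expressing the human ER alpha ligand-binding domain (aa 310-547) as a homodimer PCA were dosed for 24 hours. Fluorescence intensity was read by laser scanning cytometry, and gain of signal was fitted relative to DMSO vehicle.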

[5] = molecular target: Estrogen receptor (Homo sapiens) (UniProt P03372); test: OT_ER_ERaERa_0480: Odyssey Thera (OT) 8-hour HEK293T Protein-Complementation Assay for Estrogen Receptor-alpha/-alpha Homodimer (AID 2283351);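 further: rise in fluorescence from reassembled reporter fragments on ERα LBD homodimer in nucleus or whole cell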
Method in brief: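 HEK293T, stable ERα LBD (aa 310-547) PCA homodimer; 8 h compound exposure; fluorescence intensity, laser scanning cytometer; positive fitting direction, DMSO baseline.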

[6] = molecular target: T1, Estrogen receptor (Homo sapiens) + Estrogen receptor beta (Homo sapiens) (UniProt P03372+Q92731); test: OT_ER_ERaERb_0480: Odyssey Thera (OT) 8-hour HEK293T Protein-Complementation Assay for Estrogen Receptor-alpha/-beta Heterodimer (AID 2283352)
Method in brief: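 Increase in mean fluorescence intensity, measured by laser scanning plate cytometry, reported ER-alpha/ER-beta LBD complementation in HEK293T cells after 8 h chemical exposure. DMSO served as baseline; basal signal is low, punctate and cytoplasmic.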

[7] = molecular target: T1, Estrogen receptor (Homo sapiens) + Estrogen receptor beta (Homo sapiens); test: OT_ER_ERaERb_1440: Odyssey Thera (OT) 24-hour HEK293T Protein-Complementation Assay for Estrogen Receptor-alpha/-beta Homodimer (AID 2283356);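 further: heteromer of ER alpha and ER beta binding domains; hits raise reporter fluorescence and both agonists and antagonists give an increase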
Method in brief: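 Heterodimerisation of ERα (aa 310-547) and ERβ (aa 263-489) ligand binding domains was tracked as fluorescence gain in stably transfected HEK293T cells following 24 h dosing, normalised to DMSO controls.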

[8] = molecular target: human Androgen Receptor (AR), AR (gene 367) (UniProt P10275); test: NVS_NR_hAR: NovaScreen (NVS) Nuclear Receptor Binding Assay for human Androgen Receptor (AR) (AID 2283332)
Method in brief: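 LnCAP cell-free extract; radioligand displacement read by scintillation counting after 20 h. Primary screen single concentration 25 uM in duplicate, actives then run as concentration series; loss-of-signal fitted relative to DMSO baseline.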

[9] = molecular target: rat Mineralocorticoid Receptor (MR), Nr3c2 (gene 25672) (UniProt P22199); test: NVS_NR_rMR: NovaScreen (NVS) Nuclear Receptor Binding Assay for rat Mineralocorticoid Receptor (MR) (AID 2283355)
Method in brief: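 Cell-free radioligand binding to mineralocorticoid receptor from adrenalectomized rat brain supernatant, scintillation counting after 24 h. Primary screen in duplicate at 25 uM; actives retested in concentration series. Loss of specific binding versus DMSO.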

[10] = molecular target: Retinoic acid receptor alpha (Homo sapiens) (UniProt P10276); test: NVS_NR_hRAR_Antagonist: NovaScreen (NVS) Nuclear Receptor Binding Assay for human Retinoic Acid Alpha Receptor Antagonism (RAR) (AID 2283358)
Method in brief: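 Cell-free TR-FRET binding assay with extracted human RARalpha in antagonist mode, read 2 h after dosing. Loss of signal was fitted relative to DMSO; the primary screen used 25 uM in duplicate, with concentration series on follow-up.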

[11] = molecular target: Retinoic acid receptor alpha (Homo sapiens) (UniProt P10276); test: NVS_NR_hRARa_Agonist: NovaScreen (NVS) Nuclear Receptor Binding Assay for human Retinoic Acid Alpha Receptor Agonism (RAR) (AID 2283361)
Method in brief: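 Cell-free TR-FRET binding readout with extracted receptor protein, read 2 hours after dosing; gain-of-signal fitted relative to DMSO. Screened in duplicate at 25 uM, actives then run in concentration-response.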

Estrogen receptor (Homo sapiens), sequence (P03372 whole entry, looked up, the tested form may be a part): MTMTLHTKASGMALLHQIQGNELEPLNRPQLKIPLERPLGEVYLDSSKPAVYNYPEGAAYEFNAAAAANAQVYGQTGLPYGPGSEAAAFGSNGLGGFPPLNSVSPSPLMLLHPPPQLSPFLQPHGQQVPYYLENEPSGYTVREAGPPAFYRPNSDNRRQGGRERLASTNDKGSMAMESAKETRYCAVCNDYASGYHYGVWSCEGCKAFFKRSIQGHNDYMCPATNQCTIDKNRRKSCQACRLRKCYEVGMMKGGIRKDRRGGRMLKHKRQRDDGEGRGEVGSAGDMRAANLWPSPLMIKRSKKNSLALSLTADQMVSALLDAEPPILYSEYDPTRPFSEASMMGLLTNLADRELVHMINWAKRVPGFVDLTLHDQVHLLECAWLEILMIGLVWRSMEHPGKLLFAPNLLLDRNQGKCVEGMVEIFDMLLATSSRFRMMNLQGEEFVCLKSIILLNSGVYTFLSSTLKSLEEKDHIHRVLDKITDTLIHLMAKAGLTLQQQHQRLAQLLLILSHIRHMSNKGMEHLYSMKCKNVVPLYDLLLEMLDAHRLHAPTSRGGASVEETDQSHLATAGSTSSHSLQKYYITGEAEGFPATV
T1 sequence (P03372 whole entry, looked up, the tested form may be a part): as above
T1 sequence (Q92731 whole entry, looked up, the tested form may be a part): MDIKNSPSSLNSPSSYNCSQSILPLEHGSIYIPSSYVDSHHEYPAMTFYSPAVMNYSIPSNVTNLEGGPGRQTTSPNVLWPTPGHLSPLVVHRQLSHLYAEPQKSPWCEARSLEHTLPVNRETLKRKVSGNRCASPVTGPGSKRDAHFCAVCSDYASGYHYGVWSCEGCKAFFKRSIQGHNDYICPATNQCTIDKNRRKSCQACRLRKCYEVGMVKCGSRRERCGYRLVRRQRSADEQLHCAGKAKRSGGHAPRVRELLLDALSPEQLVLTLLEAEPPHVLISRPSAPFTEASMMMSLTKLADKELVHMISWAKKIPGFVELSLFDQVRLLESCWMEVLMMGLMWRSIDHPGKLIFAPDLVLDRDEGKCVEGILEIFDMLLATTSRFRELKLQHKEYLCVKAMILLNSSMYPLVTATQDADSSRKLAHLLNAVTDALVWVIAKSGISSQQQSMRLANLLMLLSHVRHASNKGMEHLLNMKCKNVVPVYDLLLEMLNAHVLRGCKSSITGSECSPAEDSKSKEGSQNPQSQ
Retinoic acid receptor alpha (Homo sapiens), sequence (P10276 whole entry, looked up): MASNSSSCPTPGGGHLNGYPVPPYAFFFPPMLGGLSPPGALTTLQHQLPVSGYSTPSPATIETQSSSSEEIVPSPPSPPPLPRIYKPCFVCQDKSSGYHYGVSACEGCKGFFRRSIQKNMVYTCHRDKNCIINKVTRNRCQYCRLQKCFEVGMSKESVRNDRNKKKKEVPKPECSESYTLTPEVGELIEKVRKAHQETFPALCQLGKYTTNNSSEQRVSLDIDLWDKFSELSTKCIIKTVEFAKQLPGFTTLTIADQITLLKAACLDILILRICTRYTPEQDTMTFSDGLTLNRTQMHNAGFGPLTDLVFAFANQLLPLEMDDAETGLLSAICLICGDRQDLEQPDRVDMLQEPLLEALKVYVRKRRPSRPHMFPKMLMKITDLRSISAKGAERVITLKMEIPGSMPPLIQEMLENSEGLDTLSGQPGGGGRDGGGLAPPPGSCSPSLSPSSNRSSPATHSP
rat Mineralocorticoid Receptor (MR), Nr3c2 (gene 25672), sequence (P22199 whole entry, looked up): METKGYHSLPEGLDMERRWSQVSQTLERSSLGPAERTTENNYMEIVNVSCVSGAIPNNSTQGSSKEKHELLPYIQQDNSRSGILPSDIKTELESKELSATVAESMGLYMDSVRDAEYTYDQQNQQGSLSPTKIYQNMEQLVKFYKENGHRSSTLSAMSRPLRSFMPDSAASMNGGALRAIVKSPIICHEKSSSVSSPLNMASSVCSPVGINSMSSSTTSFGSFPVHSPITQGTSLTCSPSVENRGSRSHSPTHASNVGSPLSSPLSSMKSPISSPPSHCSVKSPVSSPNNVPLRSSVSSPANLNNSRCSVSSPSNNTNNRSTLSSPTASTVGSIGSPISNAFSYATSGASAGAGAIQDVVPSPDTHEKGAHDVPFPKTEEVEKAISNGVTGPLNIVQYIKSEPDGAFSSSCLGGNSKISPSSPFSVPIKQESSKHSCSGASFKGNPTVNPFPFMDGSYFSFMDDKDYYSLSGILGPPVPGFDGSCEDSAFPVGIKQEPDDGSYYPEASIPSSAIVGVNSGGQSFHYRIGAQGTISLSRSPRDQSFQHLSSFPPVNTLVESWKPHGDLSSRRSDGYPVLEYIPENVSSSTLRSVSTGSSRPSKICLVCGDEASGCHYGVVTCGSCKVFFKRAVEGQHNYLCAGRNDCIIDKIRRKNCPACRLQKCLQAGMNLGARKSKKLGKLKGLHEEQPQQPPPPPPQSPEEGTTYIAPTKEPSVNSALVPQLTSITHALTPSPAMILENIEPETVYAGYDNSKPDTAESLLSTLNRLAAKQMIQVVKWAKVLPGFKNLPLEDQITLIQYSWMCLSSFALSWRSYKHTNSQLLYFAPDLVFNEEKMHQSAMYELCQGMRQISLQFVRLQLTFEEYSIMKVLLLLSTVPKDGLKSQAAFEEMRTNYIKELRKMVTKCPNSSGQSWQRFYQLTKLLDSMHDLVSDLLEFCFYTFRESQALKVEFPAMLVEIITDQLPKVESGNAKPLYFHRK
bovine Estrogen Receptor (ER), ESR1 (gene 407238), sequence (P49884 whole entry, looked up): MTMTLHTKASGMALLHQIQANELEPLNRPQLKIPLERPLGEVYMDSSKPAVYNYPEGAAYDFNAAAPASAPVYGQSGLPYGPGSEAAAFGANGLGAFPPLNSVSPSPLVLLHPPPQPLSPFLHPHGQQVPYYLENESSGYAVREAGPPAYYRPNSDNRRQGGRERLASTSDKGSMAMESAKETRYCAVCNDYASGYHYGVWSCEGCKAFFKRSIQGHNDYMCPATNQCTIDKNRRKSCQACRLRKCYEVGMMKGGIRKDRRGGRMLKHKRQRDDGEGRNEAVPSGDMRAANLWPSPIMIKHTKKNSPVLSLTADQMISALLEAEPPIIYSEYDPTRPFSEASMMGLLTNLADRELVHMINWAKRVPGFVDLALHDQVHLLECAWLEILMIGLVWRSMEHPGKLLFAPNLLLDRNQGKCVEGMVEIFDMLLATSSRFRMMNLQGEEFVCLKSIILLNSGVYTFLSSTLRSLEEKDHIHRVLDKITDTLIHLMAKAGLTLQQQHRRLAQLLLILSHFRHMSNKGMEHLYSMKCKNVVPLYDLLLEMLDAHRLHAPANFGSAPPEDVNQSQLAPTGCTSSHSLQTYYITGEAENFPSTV
human Androgen Receptor (AR), AR (gene 367), sequence (P10275 whole entry, looked up): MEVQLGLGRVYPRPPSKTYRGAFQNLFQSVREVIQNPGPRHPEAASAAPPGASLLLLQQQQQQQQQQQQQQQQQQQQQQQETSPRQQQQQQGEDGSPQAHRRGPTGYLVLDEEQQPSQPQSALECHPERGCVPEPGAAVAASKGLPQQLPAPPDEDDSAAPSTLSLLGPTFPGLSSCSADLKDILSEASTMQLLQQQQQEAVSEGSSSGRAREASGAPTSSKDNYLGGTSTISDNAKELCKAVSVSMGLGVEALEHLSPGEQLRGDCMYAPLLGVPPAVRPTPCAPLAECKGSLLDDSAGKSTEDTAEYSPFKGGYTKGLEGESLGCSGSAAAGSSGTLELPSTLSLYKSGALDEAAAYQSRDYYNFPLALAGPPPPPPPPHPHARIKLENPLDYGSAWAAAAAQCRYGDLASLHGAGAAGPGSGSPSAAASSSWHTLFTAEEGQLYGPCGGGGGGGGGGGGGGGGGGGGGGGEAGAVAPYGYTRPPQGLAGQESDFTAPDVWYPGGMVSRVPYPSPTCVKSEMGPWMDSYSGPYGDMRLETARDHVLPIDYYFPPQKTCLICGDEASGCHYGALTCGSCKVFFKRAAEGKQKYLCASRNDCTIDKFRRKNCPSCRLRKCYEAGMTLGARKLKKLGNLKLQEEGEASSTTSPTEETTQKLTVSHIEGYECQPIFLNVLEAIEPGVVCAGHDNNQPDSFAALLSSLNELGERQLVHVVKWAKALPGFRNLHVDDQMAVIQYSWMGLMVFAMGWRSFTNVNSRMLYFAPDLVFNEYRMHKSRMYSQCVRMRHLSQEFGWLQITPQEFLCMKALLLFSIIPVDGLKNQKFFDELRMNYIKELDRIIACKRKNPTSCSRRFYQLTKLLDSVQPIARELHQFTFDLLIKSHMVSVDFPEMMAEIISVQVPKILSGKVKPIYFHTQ

c1ccc(Oc2ccccc2)cc1
outcome [1]: inactive

CCCCCCCCCCCC(=O)OCC(O)CO (stereo not given)
outcome [2]: inactive
outcome [3]: inactive
outcome [4]: inactive
outcome [5]: inactive
outcome [6]: inactive
outcome [7]: inactive

Oc1c(Cl)cc(Cl)c(Cl)c1Cc1c(O)c(Cl)cc(Cl)c1Cl
AC50 [8]: 24 µM (active)
outcome [9]: inactive

Cc1[nH]c(=O)c(C#N)cc1-c1ccncc1
outcome [2]: inactive

CS(=O)(=O)OCCCCOS(C)(=O)=O
AC50 [3]: 0.875 µM (active)

O=C(Nc1ccc2c(O)c(N=Nc3ccc(N=Nc4ccc(S(=O)(=O)O)cc4)cc3)c(S(=O)(=O)O)cc2c1)c1ccccc1
outcome [6]: inactive
outcome [7]: inactive

CC(C)CCCCCCc1ccc(OCCOCCO)cc1
AC50 [6]: 33.8 µM (active)
AC50 [7]: 36.5 µM (active)

CCOc1ccc(N=Nc2ccc(C=Cc3ccc(N=Nc4ccc(OCC)cc4)cc3S(=O)(=O)O)c(S(=O)(=O)O)c2)cc1
AC50 [10]: 12.9 µM (active)

Cc1cc(=O)oc2cc(N(C)C)ccc12
AC50 [11]: 14.6 µM (active)

CCCCC(CC)COC(=O)c1ccc(O)cc1 (stereo not given)
outcome [11]: inactive

CC(=O)CC(=O)Nc1ccccc1
outcome [9]: inactive

CCCCCCCCc1ccc(S(=O)(=O)O)cc1
AC50 [10]: 16.8 µM (active)
